# Assay outcomes from PubChem BioAssay.
# Rows were chosen to be rich in hits. Some 2.5% of all compounds tested hit in one or more screens of this group.
# PKA-R2B act = PKA-R2B complex activation | PKA-R2B holoenzyme dissociation, Cy5-IP20 fluorescence polarization; R2B truncated from residue 108, S112A mutant; 0% DMSO only, 100% 113 µM cGMP | P22694+P31323 | 0.079% of 340,000 active | activation, % at 11.4 µM;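 active means activation above a cutoff set at the mean over all compounds plus 3 SD, cut at about 18% in these data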;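 further: higher means more holoenzyme dissociation and a rise in polarization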
# TMEM16A act = activates or potentiates the mouse TMEM16A chloride channel; Q8BHY3; HEK293 TMEM16A/YFP-H148Q/I152L, iodide quench fluorescence; hits give low values; B-score at 10 µM; 0.3% of 340,000 active; AID 623877;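 active means fluorescence-ratio B-score plate-corrected deviation score at least 3 library SD below zero, with starting fluorescence score within 5 deviations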;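 further: channel opened by trigger with iodide after compound preincubation; score built on the fluorescence ratio of max minus min over baseline; more negative score means more quench and so TMEM16A activation or potentiation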
# PKA-R1A act = activates the PKA-R1A holoenzyme complex | PKA-R1A dissociation, Cy5-IP20 fluorescence polarization; scaled: DMSO 0%, 113 µM cGMP 100% | activation, % at 11.4 µM | 0.083% of 340,000 active | AID 504707;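 active means percent activation above the mean of all tested compounds plus 3 SD, cut at about 19% in these data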;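 further: higher means more PKAc released from R1A so a rise in polarization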
# CHT PAM = allosterically activates the human high affinity choline transporter | CHT-expressing cells, membrane potential dye, choline EC20; hits give high values; LV-AA mutant CHT in HEK293 cells | Q9GZV3 | B-score at 10 µM | 0.49% of 310,000 active;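 active means initial fluorescence not abnormally high and integrated response B-score, plate-corrected, over 3 SD above library mean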
# TMEM16A inh = blocks the mouse calcium-activated chloride channel TMEM16A; HEK293 TMEM16A/YFP iodide influx fluorescence, ionomycin; normalized B-score (activity score, 25-100; higher = stronger inhibition) at 10 µM; 1.2% of 310,000 active; AID 588511;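 active means ratio plate-corrected score three or more library SD toward inhibition, starting fluorescence score within five deviations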;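 further: score derived from kinetic fluorescence span divided by baseline fluorescence per well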
# CHT inh = human CHT choline transport inhibition; 0.86% of 310,000 active; CHT-expressing cells, membrane potential dye, choline response; hits give low values; Q9GZV3; B-score at 10 µM;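 active means B-score over 3 SD under the library average, and starting fluorescence ratio not unusually high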;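 further: choline stimulus applied at its EC90 after an EC20 pre-addition; B-score computed on integrated fluorescence ratio after choline addition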
# TMEM16A reconf = TMEM16A (mouse) chloride channel inhibition, re-confirmation; shares compounds with TMEM16A inh; HEK293 TMEM16A/YFP-H148Q, iodide quench fluorescence; ionomycin added to raise cell calcium; inhibition, % at 10 µM; 39% of 2,300 active;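 active means mean duplicate percent inhibition, scaled so buffer wells are 0 and the reference blocker 100, over three buffer SD above buffer mean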
# HEK293 Ca mobil = alters calcium mobilization in TMEM16A HEK293 cells, counter-screen; TMEM16A/YFP HEK293, Fluo4 calcium mobilization; shares compounds with TMEM16A inh; AID 652231; calcium response (% of ionomycin), % at 10 µM; 2% of 2,300 active;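 active means duplicate-averaged calcium signal over 20% of the ionomycin maximum, relative to buffer baseline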;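 further: each well's signal is peak minus trough fluorescence divided by its pre-addition baseline; 0% = buffer wells and 100% = ionomycin wells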
# Parental YFP cnt = counter-screen for TMEM16A inhibitors: effect in parental YFP-HEK293 cells. iodide YFP quench, ionomycin. 2,300 tested, under 10 active. YFP ratio F(max-min)/F0 at 10 µM. AID 652233. shares compounds with TMEM16A inh;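 active means yellow fluorescent protein signal ratio exceeding the buffer control mean by over 5 SD of those controls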;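 further: ratio is mean of duplicate wells from kinetic YFP trace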
# ClC-1 rat inh = selectivity of TMEM16A inhibitors: inhibition of rat ClC-1 chloride channel. shares compounds with TMEM16A inh. CHO ClC-1-YFP, iodide influx fluorescence quench; iodide control reads 0, buffer control 100. ratio percent, % at 10 µM. 2,300 tested, under 10 active. AID 652236;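 active means duplicate-mean ratio percent above the mean of iodide-only control wells, which defines zero, plus 5 of their SD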;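 further: higher percent means stronger block of ClC-1 iodide influx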
# Target sequence (P35524 whole entry, looked up): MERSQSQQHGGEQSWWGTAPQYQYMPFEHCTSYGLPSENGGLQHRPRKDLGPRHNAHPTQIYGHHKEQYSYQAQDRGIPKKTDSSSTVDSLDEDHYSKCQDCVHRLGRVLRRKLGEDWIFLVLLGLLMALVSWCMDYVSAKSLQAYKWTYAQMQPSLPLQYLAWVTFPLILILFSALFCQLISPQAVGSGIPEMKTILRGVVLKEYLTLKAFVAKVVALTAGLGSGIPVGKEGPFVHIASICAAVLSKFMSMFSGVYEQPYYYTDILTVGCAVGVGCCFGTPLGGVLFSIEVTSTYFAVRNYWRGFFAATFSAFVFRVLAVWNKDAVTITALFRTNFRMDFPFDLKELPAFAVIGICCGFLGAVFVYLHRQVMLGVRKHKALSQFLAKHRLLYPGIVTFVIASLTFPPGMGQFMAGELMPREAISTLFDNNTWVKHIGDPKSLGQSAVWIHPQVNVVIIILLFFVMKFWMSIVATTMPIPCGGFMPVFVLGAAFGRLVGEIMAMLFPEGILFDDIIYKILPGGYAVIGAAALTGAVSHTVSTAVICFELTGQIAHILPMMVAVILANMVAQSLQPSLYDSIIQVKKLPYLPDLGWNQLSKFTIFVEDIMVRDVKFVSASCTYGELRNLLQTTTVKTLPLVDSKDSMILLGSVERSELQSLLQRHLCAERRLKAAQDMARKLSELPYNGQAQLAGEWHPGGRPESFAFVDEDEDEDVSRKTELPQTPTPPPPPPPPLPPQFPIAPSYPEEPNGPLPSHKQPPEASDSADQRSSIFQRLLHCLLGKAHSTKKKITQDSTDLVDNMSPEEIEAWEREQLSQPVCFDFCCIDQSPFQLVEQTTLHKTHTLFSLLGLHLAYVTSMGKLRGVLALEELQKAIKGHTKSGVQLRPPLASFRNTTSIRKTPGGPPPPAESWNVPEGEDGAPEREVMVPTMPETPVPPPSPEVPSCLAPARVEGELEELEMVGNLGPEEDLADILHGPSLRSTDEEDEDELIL
# Active calls of the source: *; i = inactive; / = no result given.
SMILES,PKA-R2B act,TMEM16A act,PKA-R1A act,CHT PAM,TMEM16A inh,CHT inh,TMEM16A reconf,HEK293 Ca mobil,Parental YFP cnt,ClC-1 rat inh
CCOC(=O)c1csc(Nc2nc3ccc(F)cc3s2)n1,-6.9,i,-0.3,i,100*,i,i,i,-1.04,-15.0
CC(=O)N(Cc1ccccc1)c1ncc2c(n1)c(=O)c(C#N)c1ccccn12,-3.7,i,-8.0,i,25*,i,i,i,-0.911,-7.5
CC(NC(=O)CCNS(=O)(=O)c1cccc2nonc12)c1ccccc1 (configuration not stated),2.9,i,1.1,i,i,i,/,/,/,/
Cc1nn(C(C)(C)C)c(OC(=O)C2CCCC2)c1S(=O)(=O)c1ccccc1,1.6,i,-7.7,/,/,/,/,/,/,/
O=C(NC(NC(=S)Nc1ccc(Cl)c(Cl)c1)C(Cl)(Cl)Cl)c1ccco1 (configuration not stated),-2.8,i,-2.6,i,100*,i,35.5%*,i,-0.878,-21.0
CCCc1ccc(C(=O)NC(=O)c2ccccc2O)cc1,-2.1,i,-11.6,i,100*,i,34.5%*,21.5%*,-0.731,-5.0
Cc1cc(=O)oc2cc(OCC(=O)OCC(=O)N3CCc4ccccc43)ccc12,3.1,i,2.2,i,25*,i,i,i,-1.33,1.5
Cc1ccsc1/C=C1\SC(N2CC(C)OC(C)C2)=NC1=O (configuration not stated),-8.2,i,-15.9,i,i,i,/,/,/,/
O=C(Nc1ccc(N2CCN(c3ncccc3C(F)(F)F)CC2)nc1)c1cccs1,-1.9,i,-2.2,i,25*,i,31.0%*,i,-1.2,-3.5
O=C(NCCn1cc(SCc2ccccc2)c2ccccc21)c1ccccc1F,-0.9,i,-5.0,i,25*,i,i,i,-1.2,-10.0
C=C(C)C(=O)Nc1ccc(OC(F)(F)C(F)F)c(NC(=O)C(=C)C)c1,-3.2,i,-6.8,i,i,i,/,/,/,/
Cc1oc(-c2ccccc2)nc1C(=O)N1CCN(c2ccc(F)cc2)CC1,-9.3,i,-7.3,i,i,i,/,/,/,/
CCN(c1ccc(OC)cc1)S(=O)(=O)c1ccc(-c2cc(C)no2)s1,-10.7,i,-4.1,i,i,i,/,/,/,/
CCCOc1ccc(Cn2cnc3ccccc32)cc1,-6.0,i,-4.5,i,25*,i,17.0%*,i,-1.04,-10.0
CCOc1c2ccc(C(=O)NCCc3cccs3)cc2nn1CC,-2.3,i,-13.0,i,i,i,/,/,/,/
Cc1nc2ccccc2c2c1CC(C(C)(Cl)Br)O2 (configuration not stated),-0.9,i,-6.3,i,25*,i,18.0%*,i,-1.02,-20.0
Cc1cc(C)c(S(=O)(=O)NCc2ccccn2)cc1C,0.0,i,-9.2,i,i,i,/,/,/,/
Cc1ccc(CNn2cnnc2SCc2ccc(F)cc2)cc1,2.2,i,-1.8,i,100*,i,i,i,-1.33,4.5
CC(C)S(=O)(=O)C1=NSC2=NC(=O)/C(=C\c3ccc(-c4cccc(C(=O)O)c4)o3)C(=N)N21,-10.1,i,5.9,/,/,/,/,/,/,/
COc1ccc(C2CC(=O)c3c(C)nc(N4CCN(Cc5ccccc5)CC4)nc3C2)cc1OC (configuration not stated),-11.8,i,-4.6,i,100*,i,26.0%*,i,-0.914,-14.0
COc1ccc(-n2c(C)c(C(C)=O)c(C(C)=O)c2C)cc1,-2.3,i,-9.3,i,i,i,/,/,/,/
COc1cc(F)c(C2=CC(=O)C[C@H](c3ccc(F)cc3)C2)cc1F,-6.2,i,-4.4,/,/,/,/,/,/,/
Cc1cc(=O)cc(C)n1-c1ccc(F)cc1F,7.7,i,-9.3,i,i,i,/,/,/,/
CCN(CC)CCNC(=O)c1cn(CC)c2ccc(S(=O)(=O)N(C)C)cc2c1=O,-5.8,i,-3.5,i,i,i,/,/,/,/
O=C(CSc1ccc2nnc(-c3ccccc3)n2n1)NCc1ccco1,-3.8,i,-3.7,i,100*,i,i,i,-0.968,-7.0
SMILES,PKA-R2B act,TMEM16A act,PKA-R1A act,CHT PAM,TMEM16A inh,CHT inh,TMEM16A reconf,HEK293 Ca mobil,Parental YFP cnt,ClC-1 rat inh
COC(=O)c1[nH]c2ccc(C)cc2c1NC(=O)CN1CCN(c2ccccc2)CC1,-6.1,i,-5.4,i,100*,i,20.5%*,i,-1.16,-12.0
COc1ccc(C2C(C(=O)N3CCN(c4ccccc4)CC3)c3ccccc3C(=O)N2C)cc1OC (configuration not stated),2.1,i,-4.5,i,100*,i,i,i,-1.1,-30.0
CCn1nc(C)c(CNC(=O)c2cc(COc3ccc(F)cc3Cl)on2)c1C,-0.7,i,-13.9,i,25*,i,24.0%*,i,-1.06,-15.5
Clc1ccc(OCCSCc2nc3ccccc3[nH]2)cc1,10.8,i,-4.3,i,100*,i,20.5%*,i,-1.17,-4.5
CC(C)C(=O)c1cc2c(cc1NC(=O)c1ccccc1)OCCO2,-8.7,i,1.8,i,100*,i,i,i,-1.28,-12.5
CCOc1c(Cl)cc(C(=O)Nc2ccccc2C(=O)O)cc1Cl,-1.6,i,-19.7,i,100*,i,49.5%*,i,-0.883,-7.0
CCOc1ccc(C(=O)C(CCC(CN(C)C)C(=O)c2ccc(OCC)cc2)CN(C)C)cc1 (configuration not stated),-6.3,i,0.6,/,/,/,/,/,/,/
N#CC(C(=O)NCCc1ccccc1)c1nc2ccccc2nc1N1CCOCC1 (configuration not stated),9.3,i,11.8,i,i,i,/,/,/,/
COc1ccc(NC(=O)CCOc2ccccc2C)cc1S(=O)(=O)N1CCCCC1,-6.5,i,-2.4,i,25*,i,i,i,-0.951,-6.5
